Experiment [1] concerns the target Paired box protein Pax-6 (Homo sapiens) (UniProt P26367). Nature of the experiment: ATG_Pax6_CIS: Attagene CIS-FACTORIAL HepG2 Assay for human Paired Box 6 (PAX6) (AID 2282956). The conditions noted are these: HepG2 CIS-FACTORIAL PAX6 reporter transcription, RNA readout; actives raise or lower the signal. The essentials: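 HepG2 cells transiently transfected with cis-promoter-driven multiplexed reporter units sensing endogenous transcription factor activity; 24 h chemical exposure. Reporter mRNA quantified by RT-PCR, 6-FAM labelling, HpaI digestion and capillary electrophoresis; bidirectional fit versus DMSO baseline.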

Experiment [2] in a line: ATG_PXRE_CIS: Attagene CIS-FACTORIAL HepG2 Assay for human Pregnane X Receptor Element (PXRE) (AID 2282957). To be noted: HepG2 Attagene CIS-FACTORIAL PXRE reporter, mRNA; actives raise or lower the signal. The essentials:
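Transfect HepG2 with MRTUs (cis promoter elements); dose chemical, incubate 24 h; isolate RNA, RT with oligo(dT), PCR, 6-FAM label, HpaI cut, CE. Gain/loss fit vs DMSO.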

Experiment [3] can be described thus: ATG_PPRE_CIS: Attagene CIS-FACTORIAL HepG2 Assay for human Peroxisome Proliferator-activated Response Element (PPRE) (AID 2282958). To be noted: HepG2 PPRE cis-element reporter, Attagene transcription factor profiling; actives raise or lower the signal. The method in brief:
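In this cell-based multiplex, a PPRE cis element drives a reporter sequence in transiently transfected HepG2 cells. Following 24 h treatment, labeled cDNA amplicons are sized and quantified by capillary electrophoresis, with DMSO defining baseline.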

Experiment [4] is described as follows: ATG_RORE_CIS: Attagene CIS-FACTORIAL HepG2 Assay for human RAR-related Orphan Receptor Element (RORE) (AID 2282959). To be noted: HepG2 Attagene cis-factorial RORE reporter, mRNA; actives raise or lower the signal. The method in brief:
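Endogenous factor activity at a cis response element is read as reporter transcript levels in HepG2 cells, 24 h post-dose. Transcripts are quantified by RT-PCR with capillary electrophoresis, and data fitted in both directions against DMSO.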

A short description of experiment [5]: ATG_Sox_CIS: Attagene CIS-FACTORIAL HepG2 Assay for human SRY-box transcription factor (SOX) (AID 2282960). The conditions noted are these: HepG2 Attagene cis-factorial SOX reporter, mRNA; actives raise or lower the signal. The essentials:
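Measures mRNA induction of a SOX1-associated reporter in HepG2 after 24 h dosing. Fluorescently labelled RT-PCR fragments are separated by capillary electrophoresis, and gain or loss relative to DMSO control is fitted.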

In experiment [6] the target is Transcription factor Sp1 (Homo sapiens) (UniProt P08047). As to the kind of experiment: ATG_Sp1_CIS: Attagene CIS-FACTORIAL HepG2 Assay for human Specificity Protein 1 (Sp1) (AID 2282961). To be noted: HepG2 Sp1 cis-reporter transcription, actives raise or lower the signal. The essentials:
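Cells: HepG2, transiently transfected with cis-regulated multiplexed reporters. Exposure: 24 h. Detection: reporter transcripts amplified, fluorescently labeled, restriction-digested and sized by capillary electrophoresis. Analysis: bidirectional fit relative to DMSO.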

Experiment [7] in a line: ATG_SREBP_CIS: Attagene CIS-FACTORIAL HepG2 Assay for human Sterol Regulatory Element Binding (SREBP) (AID 2282962). To be noted: HepG2 Attagene cis-factorial SREBP reporter, mRNA; actives raise or lower the signal. The essentials: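 HepG2 cells transiently transfected with multiplexed cis-promoter reporter units sensing endogenous transcription factors; reporter mRNA measured 24 h after dosing by RT-PCR, 6-FAM labeling, HpaI digestion and capillary electrophoresis. Bidirectional fit versus DMSO.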

Experiment [8] addresses Signal transducer and activator of transcription 3 (Homo sapiens) (UniProt P40763). Nature of the experiment: ATG_STAT3_CIS: Attagene CIS-FACTORIAL HepG2 Assay for human Signal Transducer and Activator of Transcription 3 (STAT3) (AID 2282963). The conditions noted are these: HepG2, Attagene cis-factorial STAT3 reporter transcription; actives raise or lower the signal. The essentials: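 After a 24 h compound incubation, total RNA from MRTU-transfected HepG2 cells was converted to cDNA and reporter sequences PCR-amplified, labelled and profiled by capillary electrophoresis. Gain and loss of signal were referenced to DMSO.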

The nature of experiment [9]: ATG_TA_CIS: Attagene CIS-FACTORIAL HepG2 Assay for human TA Basal Promoter (AID 2282964). To be noted: HepG2 Attagene CIS-factorial TA basal promoter reporter; actives raise or lower the signal. The method in brief:
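Steps: transfect HepG2 with MRTUs; dose 24 h; isolate RNA, DNase-treat, reverse-transcribe; PCR and FAM-label reporter cDNA; digest with HpaI 2h at 37 C; run capillary electrophoresis. Activity fitted both directions against DMSO.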

Experiment [10] can be described thus: ATG_TCF_b_cat_CIS: Attagene CIS-FACTORIAL HepG2 Assay for human T-Cell-Factor with beta-catenin (TCF/b-cat) (AID 2282965). To be noted: HepG2 TCF/beta-catenin cis-reporter transcription, actives raise or lower the signal. The method in brief:
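Measured: reporter mRNA in HepG2 transiently transfected with cis-promoter reporter units, 24 h after chemical addition. Fitting was bidirectional, DMSO as negative control.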

A short description of experiment [11]: ATG_TAL_CIS: Attagene CIS-FACTORIAL HepG2 Assay for human TAL Basal Promoter (AID 2282966).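 Also: background control endpoint measuring basal TAL promoter reporter mRNA not a specific factor.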 The conditions noted are these: HepG2 Attagene cis-factorial TAL promoter reporter; actives raise or lower the signal. The method in brief: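 Fluorescence of labelled reporter cDNA fragments, resolved by capillary electrophoresis, gave the readout. Human HepG2 liver cells carried transiently transfected cis-element reporter units and were treated for 24 hours; activity was fitted bidirectionally against DMSO.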

Experiment [12] can be described thus: ATG_TGFb_CIS: Attagene CIS-FACTORIAL HepG2 Assay for human Transforming Growth Factor (TGF) (AID 2282967). To be noted: HepG2 Attagene CIS TGFb reporter, mRNA transcription; actives raise or lower the signal. The essentials: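 Cells were dosed for 24 hours, after which total RNA was reverse-transcribed and reporter sequences amplified, labeled and sized by capillary electrophoresis. Activity was fitted in both directions against DMSO.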

The nature of experiment [13]: ATG_VDRE_CIS: Attagene CIS-FACTORIAL HepG2 Assay for human Vitamin D Receptor Element (VDRE) (AID 2282968). The conditions noted are these: HepG2 VDRE cis-reporter transcription, actives raise or lower the signal. The essentials:
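In transiently transfected HepG2 liver cells, gain or loss of reporter mRNA after 24 h exposure is scored relative to DMSO, using fluorescence detection by capillary electrophoresis of RT-PCR products.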

Experiment [14] is described as follows: ATG_GAL4_TRANS: Attagene TRANS-FACTORIAL HepG2 Assay for GAL4 (Internal Marker) (AID 2282976; active = hit-call score of the fitted dose curve at least 0.9, where 1 is the maximum). The conditions noted are these: HepG2 Attagene TRANS GAL4 internal marker reporter. The essentials:
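First, HepG2 cells were transfected with reporter units under GAL4-UAS control. Next, they were treated with chemical for 24 h. Finally, RNA was reverse-transcribed, PCR-amplified, FAM-labelled and resolved by capillary electrophoresis, with induction scored against DMSO.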

In experiment [15] the target is Nuclear receptor subfamily 1 group I member 3 (Homo sapiens) (UniProt Q14994). As to the kind of experiment: ATG_CAR_TRANS: Attagene TRANS-FACTORIAL HepG2 Assay for human Constitutive Androstane Receptor (CAR) (AID 2282969; active = hit-call score of the fitted dose curve at least 0.9, where 1 is the maximum;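 also: activators raise reporter mRNA above DMSO so AC50 marks induction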). The conditions noted are these: HepG2 Attagene TRANS-FACTORIAL CAR reporter. The method in brief:
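Readout is reporter mRNA induction, quantified by fluorescent primer extension and capillary electrophoresis after RT-PCR. Cells were HepG2 transiently carrying chimeric NR-Gal4 constructs with GAL4-UAS reporters, treated for 24 h; activity scored upward from DMSO.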

Experiment [16] concerns the target X-box-binding protein 1 (Homo sapiens) (UniProt P17861). As to the kind of experiment: ATG_Xbp1_CIS: Attagene CIS-FACTORIAL HepG2 Assay for human X-box Binding Protein 1 (XBP1) (AID 2282972). The conditions noted are these: HepG2 XBP1 cis-element reporter, Attagene multiplex; actives raise or lower the signal. The essentials:
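HepG2 cells transiently transfected with multiple cis-element reporter units report endogenous TF activity; 24 h exposure, then reporter mRNA measured by RT-PCR, 6-FAM labelling, HpaI digestion and capillary electrophoresis. Bidirectional fitting versus DMSO.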

A short description of experiment [17]: ATG_M_19_TRANS: Attagene TRANS-FACTORIAL HepG2 Assay for M19 Transcription Factor (Internal Marker) (AID 2282974; active = hit-call score of the fitted dose curve at least 0.9, where 1 is the maximum). The conditions noted are these: HepG2 Attagene TRANS-FACTORIAL M19 internal marker reporter. The method in brief: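 Reporter mRNA induction was measured in transfected HepG2 cells 24 h after dosing. Endpoint fitted upward relative to DMSO and serves as a background control within the multiplexed TRANS panel.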

In experiment [18] the target is Glucocorticoid receptor (Homo sapiens) (UniProt P04150). As to the kind of experiment: ATG_GR_TRANS: Attagene TRANS-FACTORIAL HepG2 Assay for human Glucocorticoid Receptor (GR) (AID 2282978; active = hit-call score of the fitted dose curve at least 0.9, where 1 is the maximum;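 also: activators score as hits since higher reporter transcript over DMSO is fitted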). The conditions noted are these: HepG2 Attagene TRANS GR reporter, mRNA transcription. The essentials: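 Reporter transcript levels, detected by fluorescence after RT-PCR and capillary electrophoresis, served as the endpoint. HepG2 cells bearing transfected GAL4-UAS reporters responsive to NR-GAL4 chimeras were incubated with compound 24 h; DMSO defined baseline.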

For experiment [19], the target named is Estrogen-related receptor gamma (Homo sapiens) (UniProt P62508). As to the kind of experiment: ATG_ERRg_TRANS: Attagene TRANS-FACTORIAL HepG2 Assay for human Estrogen-Related Receptor gamma (ERRg) (AID 2282977; active = hit-call score of the fitted dose curve at least 0.9, where 1 is the maximum;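 also: hits increase reporter signal over DMSO so potencies reflect activators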). The conditions noted are these: HepG2 Attagene TRANS reporter, ERRg transactivation. The method in brief:
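HepG2 cells transiently transfected with multiplexed GAL4-UAS reporter units and chimeric NR-Gal4 constructs were exposed to test chemicals for 24 h. Reporter mRNA was measured by RT-PCR, 6-FAM primer extension, HpaI digestion and capillary electrophoresis; gain-of-signal versus DMSO.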

Records with an inconclusive call do not appear. Calls of active or inactive are those of the source. The calls were made as follows, unless noted: active = hit-call score of the fitted dose curve at least 0.9, where 1 is the maximum; inactive = score below 0.9.

Glucocorticoid receptor (Homo sapiens), sequence (P04150 whole entry, looked up, the tested form may be a part): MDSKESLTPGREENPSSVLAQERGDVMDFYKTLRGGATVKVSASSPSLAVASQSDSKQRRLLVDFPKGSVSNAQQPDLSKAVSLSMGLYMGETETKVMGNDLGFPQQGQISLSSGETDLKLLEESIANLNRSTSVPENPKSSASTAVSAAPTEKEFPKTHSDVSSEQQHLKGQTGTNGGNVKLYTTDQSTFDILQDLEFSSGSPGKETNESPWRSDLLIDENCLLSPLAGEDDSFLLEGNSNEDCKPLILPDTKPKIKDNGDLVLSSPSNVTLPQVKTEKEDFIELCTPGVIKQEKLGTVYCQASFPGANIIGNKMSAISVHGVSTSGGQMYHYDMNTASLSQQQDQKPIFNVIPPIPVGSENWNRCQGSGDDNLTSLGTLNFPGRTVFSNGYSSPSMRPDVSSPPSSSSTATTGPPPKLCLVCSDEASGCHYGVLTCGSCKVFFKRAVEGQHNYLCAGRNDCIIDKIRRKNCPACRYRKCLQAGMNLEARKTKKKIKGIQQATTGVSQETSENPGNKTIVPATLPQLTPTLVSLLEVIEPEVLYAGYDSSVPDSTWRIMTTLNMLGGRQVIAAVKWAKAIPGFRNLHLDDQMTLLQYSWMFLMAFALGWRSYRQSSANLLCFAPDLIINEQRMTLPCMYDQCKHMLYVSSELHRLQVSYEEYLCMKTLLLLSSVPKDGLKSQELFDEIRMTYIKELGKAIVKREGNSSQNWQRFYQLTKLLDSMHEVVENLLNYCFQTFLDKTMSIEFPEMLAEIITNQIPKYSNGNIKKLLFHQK
Paired box protein Pax-6 (Homo sapiens), sequence (P26367 whole entry, looked up): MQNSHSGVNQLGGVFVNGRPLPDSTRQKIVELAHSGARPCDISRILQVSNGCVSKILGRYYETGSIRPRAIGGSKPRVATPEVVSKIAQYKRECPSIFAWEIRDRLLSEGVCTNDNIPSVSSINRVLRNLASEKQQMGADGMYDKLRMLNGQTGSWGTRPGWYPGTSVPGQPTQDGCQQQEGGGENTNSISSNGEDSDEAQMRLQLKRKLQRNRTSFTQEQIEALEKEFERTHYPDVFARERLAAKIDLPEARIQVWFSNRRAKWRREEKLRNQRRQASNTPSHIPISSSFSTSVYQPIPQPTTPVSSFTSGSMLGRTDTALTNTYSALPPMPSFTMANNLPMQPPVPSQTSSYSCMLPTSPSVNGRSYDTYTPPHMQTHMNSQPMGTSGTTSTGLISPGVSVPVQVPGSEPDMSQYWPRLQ
Signal transducer and activator of transcription 3 (Homo sapiens), sequence (P40763 whole entry, looked up): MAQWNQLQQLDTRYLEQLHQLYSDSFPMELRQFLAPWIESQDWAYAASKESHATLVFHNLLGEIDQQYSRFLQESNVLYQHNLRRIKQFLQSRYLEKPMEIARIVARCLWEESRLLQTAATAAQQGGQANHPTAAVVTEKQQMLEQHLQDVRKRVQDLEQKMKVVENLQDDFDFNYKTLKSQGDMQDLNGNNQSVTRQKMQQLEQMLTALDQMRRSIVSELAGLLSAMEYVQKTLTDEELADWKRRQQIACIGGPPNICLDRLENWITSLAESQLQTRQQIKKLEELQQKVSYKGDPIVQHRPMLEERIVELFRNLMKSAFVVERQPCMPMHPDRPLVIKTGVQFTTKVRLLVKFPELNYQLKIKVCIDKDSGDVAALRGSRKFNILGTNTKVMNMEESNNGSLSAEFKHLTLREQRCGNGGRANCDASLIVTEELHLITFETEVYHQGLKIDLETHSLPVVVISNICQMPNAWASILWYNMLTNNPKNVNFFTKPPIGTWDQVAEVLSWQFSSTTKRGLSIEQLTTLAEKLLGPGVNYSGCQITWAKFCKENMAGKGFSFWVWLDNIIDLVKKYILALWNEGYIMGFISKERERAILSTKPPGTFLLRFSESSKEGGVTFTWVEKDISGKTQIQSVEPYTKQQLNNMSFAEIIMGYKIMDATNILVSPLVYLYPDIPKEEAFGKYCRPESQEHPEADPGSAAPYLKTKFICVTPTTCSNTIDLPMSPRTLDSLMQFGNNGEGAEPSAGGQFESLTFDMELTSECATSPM
X-box-binding protein 1 (Homo sapiens), sequence (P17861 whole entry, looked up): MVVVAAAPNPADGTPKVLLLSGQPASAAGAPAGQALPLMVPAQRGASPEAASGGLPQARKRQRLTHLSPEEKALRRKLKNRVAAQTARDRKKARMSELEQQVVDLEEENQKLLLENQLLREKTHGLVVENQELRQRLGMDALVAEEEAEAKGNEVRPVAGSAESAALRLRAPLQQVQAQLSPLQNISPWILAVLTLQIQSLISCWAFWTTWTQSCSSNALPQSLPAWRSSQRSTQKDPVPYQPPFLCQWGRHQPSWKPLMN
Transcription factor Sp1 (Homo sapiens), sequence (P08047 whole entry, looked up): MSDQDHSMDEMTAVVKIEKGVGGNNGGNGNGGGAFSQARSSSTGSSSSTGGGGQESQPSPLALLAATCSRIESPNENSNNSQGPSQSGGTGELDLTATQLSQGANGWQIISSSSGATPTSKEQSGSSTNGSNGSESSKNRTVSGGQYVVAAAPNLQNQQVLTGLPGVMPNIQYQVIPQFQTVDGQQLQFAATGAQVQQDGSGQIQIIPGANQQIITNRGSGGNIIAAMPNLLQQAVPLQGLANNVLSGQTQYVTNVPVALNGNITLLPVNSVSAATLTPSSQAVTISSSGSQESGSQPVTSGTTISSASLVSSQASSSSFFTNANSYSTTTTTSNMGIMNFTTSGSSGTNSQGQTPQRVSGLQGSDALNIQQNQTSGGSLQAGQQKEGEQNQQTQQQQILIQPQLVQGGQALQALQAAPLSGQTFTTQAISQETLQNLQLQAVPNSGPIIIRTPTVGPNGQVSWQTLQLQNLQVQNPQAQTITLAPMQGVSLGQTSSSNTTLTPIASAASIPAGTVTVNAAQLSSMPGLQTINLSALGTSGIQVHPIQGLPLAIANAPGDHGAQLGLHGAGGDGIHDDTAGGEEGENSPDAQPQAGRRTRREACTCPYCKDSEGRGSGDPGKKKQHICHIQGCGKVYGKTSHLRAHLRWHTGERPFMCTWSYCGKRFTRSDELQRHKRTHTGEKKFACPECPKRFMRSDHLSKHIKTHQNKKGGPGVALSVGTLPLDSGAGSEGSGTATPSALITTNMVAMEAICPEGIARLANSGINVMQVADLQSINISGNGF
Nuclear receptor subfamily 1 group I member 3 (Homo sapiens), sequence (Q14994 whole entry, looked up, the tested form may be a part): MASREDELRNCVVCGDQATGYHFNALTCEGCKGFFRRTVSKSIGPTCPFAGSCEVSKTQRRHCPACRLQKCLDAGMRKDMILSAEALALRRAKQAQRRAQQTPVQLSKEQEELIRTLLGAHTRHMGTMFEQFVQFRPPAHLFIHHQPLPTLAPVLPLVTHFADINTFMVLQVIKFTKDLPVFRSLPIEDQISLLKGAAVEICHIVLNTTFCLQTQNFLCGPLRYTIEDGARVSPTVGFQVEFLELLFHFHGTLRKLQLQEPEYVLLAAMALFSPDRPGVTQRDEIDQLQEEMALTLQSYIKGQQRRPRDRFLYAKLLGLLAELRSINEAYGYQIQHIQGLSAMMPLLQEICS
Estrogen-related receptor gamma (Homo sapiens), sequence (P62508 whole entry, looked up, the tested form may be a part): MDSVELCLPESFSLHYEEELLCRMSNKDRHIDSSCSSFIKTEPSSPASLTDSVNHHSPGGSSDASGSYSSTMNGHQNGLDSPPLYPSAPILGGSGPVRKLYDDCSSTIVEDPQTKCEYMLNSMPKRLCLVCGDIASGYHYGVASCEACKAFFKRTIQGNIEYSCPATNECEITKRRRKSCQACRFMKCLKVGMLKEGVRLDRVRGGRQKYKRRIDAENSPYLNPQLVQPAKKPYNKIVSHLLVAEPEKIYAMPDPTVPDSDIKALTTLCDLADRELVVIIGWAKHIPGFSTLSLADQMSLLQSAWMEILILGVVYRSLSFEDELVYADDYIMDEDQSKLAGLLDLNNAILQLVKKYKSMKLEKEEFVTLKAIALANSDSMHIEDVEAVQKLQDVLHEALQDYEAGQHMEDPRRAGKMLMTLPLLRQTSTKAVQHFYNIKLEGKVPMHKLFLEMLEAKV

As for `CC(C)CCCCCCOC(=O)c1ccc(C(=O)OCCCCCCC(C)C)c(C(=O)OCCCCCCC(C)C)c1`, the outcome in experiment [1], in [2], in experiment [3], in [4], in [5] and in experiment [6] was inactive. For the same molecule, the call in experiment [7], in [8], in experiment [9], in [10], in experiment [11] and in experiment [12] was inactive. Besides, the result in experiment [13] and in experiment [14] was inactive.
Consider `Nc1nc2ncc(CNc3ccc(C(=O)N[C@@H](CCC(=O)O)C(=O)O)cc3)nc2c(=O)[nH]1`, for which the molecule was classed as inactive in [1], in [2], in experiment [3], in experiment [4], in [5] and in experiment [6]. Further, the molecule was classed as inactive in experiment [7], in [8], in [9], in [10], in experiment [11] and in experiment [12]. Moreover, the result in experiment [13], in experiment [15], in experiment [16], in [17], in [14] and in experiment [18] was inactive.
As to `CC[C@H](C)C(=O)O[C@H]1C[C@@H](C)C=C2C=C[C@H](C)[C@H](CC[C@@H]3C[C@@H](O)CC(=O)O3)[C@H]21`, the call in [1], in experiment [3], in experiment [4], in experiment [5], in experiment [6] and in [8] was inactive. For the same molecule, the molecule was called inactive in [9], in experiment [10], in [11], in experiment [12], in experiment [16] and in experiment [17]. Further, the result in experiment [18] was inactive. The figures for the concentration at half-maximal activity (AC50) in experiment [2], in experiment [7] and in [13] were 1.8 µM (active), 1.36 µM (active) and 4.47 µM (active), respectively.
`CC(C)=CCCC(C)=CC=O`: the result in experiment [1], in experiment [3], in [4], in experiment [6], in [7] and in experiment [8] was inactive. Besides, the result in [9], in experiment [11], in experiment [12] and in [18] was inactive. Moreover, the AC50 is 4.7 µM (active) in experiment [2], 167 µM (active) in [5], 157 µM (active) in [10] and 22.2 µM (active) in experiment [13].
For the molecule `CC(C)CCO`, the molecule was classed as inactive in experiment [1], in [2], in experiment [3], in [4], in [5] and in experiment [6]. Besides, the molecule was called inactive in experiment [7], in [8], in [9], in experiment [10], in experiment [11] and in experiment [12]. The outcome in experiment [13], in experiment [16], in [17] and in experiment [14] was inactive.
As to `O=c1[nH]c2ccc(S(=O)CCN3CCC(Cc4ccc(F)cc4)CC3)cc2o1` (stereo unspecified), the AC50 was 73 µM (active) in experiment [1]; 26.3 µM (active) in [2]; 66.5 µM (active) in [5]; 31.2 µM (active) in [7]; 55.1 µM (active) in [13]; 71.1 µM (active) in experiment [16]. Also, the call in [3], in experiment [4], in experiment [6], in experiment [8], in experiment [9] and in [10] was inactive. In addition, the molecule was called inactive in experiment [11], in experiment [12], in [14], in experiment [19] and in experiment [18].
On to `C1=CCCC=CCCC=CCC1`, for which the call in experiment [1], in experiment [2], in [3], in experiment [4], in [5] and in experiment [7] was inactive. Also, the molecule was called inactive in [8], in experiment [9], in experiment [10], in experiment [11], in [12] and in experiment [13]. The molecule was called inactive in experiment [15], in experiment [16] and in experiment [18]. The concentration at half-maximal activity (AC50) in experiment [6] was 165 µM (active).

Values taken from PubChem BioAssay (EPA / NIEHS).
